High-throughput results (PubChem BioAssay)
aSyn 5UTR act: Activators working through SNCA 5'UTR binding (MLPCN); alpha-synuclein 5'UTR reporter, activators screen; activity score, % (tested at 7.5 µM), hits read low; hit rate 7.1% among 300,000; AID 1814; in the data active means activity score below about -60%
Large screens that a line does not name were inactive. These entries were drawn from the full list.

COc1ccc(-c2csc(Nc3cc(C)ccn3)n2)cc1OC	aSyn 5UTR act -236
C(=N\Nc1nc2ccccc2[nH]1)/c1ccncc1	aSyn 5UTR act -147
CCN(CC)c1ccc(/C=N/N2CCOCC2)cc1	aSyn 5UTR act -152
O=C(OCCOc1ccccc1)c1n[nH]c2ccccc12	aSyn 5UTR act -168
CSc1cccc(CN(C)C(=O)C2CCC(=O)N(CCCN3CCCC3=O)C2)c1 (stereo unspecified)	aSyn 5UTR act -72.6
CNc1nnc(-c2cc3ccccc3oc2=O)s1	aSyn 5UTR act -78
Cc1cccc(N2Cc3ccc(Br)cc3C2)c1	aSyn 5UTR act -124.7
O=c1c(Br)c(N2CCCC2)cnn1-c1ccccc1	aSyn 5UTR act -138
Cc1cccc(NC(=S)NNC(=O)c2csc3c2CCCC3)c1	aSyn 5UTR act -125.3
O=C(/C=C/c1cccs1)Nc1nncs1	aSyn 5UTR act -162
CC(=O)COc1ccc2c(c1C)O/C(=C\c1ccco1)C2=O	aSyn 5UTR act -213
COc1ccc(NC(=O)Cn2nnc(-c3ccccc3NC(=O)c3cccs3)n2)cc1	aSyn 5UTR act -168.6
C/C(=N\OC(=O)c1ccc(F)cc1)c1sc(-c2ccc(Cl)cc2)nc1C	aSyn 5UTR act -211
Cc1ccc(-c2csc(NC(=O)CSc3nc(C)cc(=O)[nH]3)n2)cc1	aSyn 5UTR act -115
COc1ccc(S(=O)(=O)n2ccc(-c3ccc4c(c3)CCC(C)(C)O4)n2)cc1	aSyn 5UTR act -103
Cc1ccc(-c2nnc(-c3ccc(Br)cc3)o2)o1	aSyn 5UTR act -134.6
Cc1cccc(-c2nc(C#N)c(N3CCCCCC3)o2)c1	aSyn 5UTR act -68
Oc1ccccc1/C=N/Nc1cccc2cccnc12	aSyn 5UTR act -233.8
CC(=O)Oc1ccc(/C=N/NC(=S)Nc2ccccc2)cc1	aSyn 5UTR act -149.4
Cc1ccc(C(=O)NCCOc2cccc(C)c2)cc1	aSyn 5UTR act -111
COc1ccc(-n2nc3ccccc3n2)cc1	aSyn 5UTR act -93
Fc1ccc(/C=N/NC(=S)Nc2ccc(Cl)cc2)cc1F	aSyn 5UTR act -132
Cc1ccsc1/C=N/NC(=O)Nc1ccccc1	aSyn 5UTR act -162
O=C(Nc1ccc2c(c1)OCCO2)c1ccc(Cl)c([N+](=O)[O-])c1	aSyn 5UTR act -104.5
COc1ccc(Oc2nccc(-c3ccccc3)c2C#N)cc1	aSyn 5UTR act -185.4
O=C(NCCc1ccc(F)cc1)c1coc(=O)c(Br)c1	aSyn 5UTR act -64
Cc1cc2oc(=O)cc(CN(C)Cc3ccccc3F)c2cc1Cl	aSyn 5UTR act -80
O=C1NCCN/C1=C\C(=O)c1ccc(Br)cc1	aSyn 5UTR act -120
CCS(=O)(=O)Nc1ccc(C2=NN(S(C)(=O)=O)C(c3cccs3)C2)cc1 (stereo unspecified)	aSyn 5UTR act -101
Cc1ccc(C(=O)CSc2ncnc3ccccc23)o1	aSyn 5UTR act -121
CC(C)n1cnc2cc(NCc3ccccn3)ccc21	aSyn 5UTR act -97.5
COc1ccc(N2C(=O)c3ccccc3NC2c2ccc(OC)c(CSc3ccccn3)c2)cc1 (stereo unspecified)	aSyn 5UTR act -89.0
O=C(Nc1ccc(CSc2ccccc2)cc1)c1ccco1	aSyn 5UTR act -125.4
N/C(=N\OC(=O)c1ccc2ccccc2c1)c1ccccn1	none
CCN(CC)c1ccc(/C=N/NC(=O)Cc2cccs2)c(O)c1	none
CCc1ccc(NC(=O)C(=O)c2cn(CC(=O)N3CCCCC3)c3ccccc23)cc1	aSyn 5UTR act -70
Cc1cc(C)nc(NC(=O)/C=C/c2cccs2)c1	aSyn 5UTR act -155.3
CC(C)NC(=O)c1ccc(-c2ccccc2C(F)(F)F)o1	aSyn 5UTR act -131
COc1ccc(O)c(/C=N/Nc2nc3ccccc3[nH]2)c1	aSyn 5UTR act -81
COc1ccc(OCCOC(=O)c2cccc(-n3cnnn3)c2)cc1	aSyn 5UTR act -81
Cc1ccccc1S(=O)(=O)Cc1ccc(C(=O)N2CCN(c3cccc(C)c3C)CC2)o1	none
N/C(=N\OC(=O)c1ccc2c(c1)OCO2)c1cccnc1	aSyn 5UTR act -139
Cc1ccc(Nc2nc(-c3cccnc3)cs2)cc1Cl	aSyn 5UTR act -174.9
COc1cn(-c2ccccc2)nc1C(=O)Nc1ccccc1	aSyn 5UTR act -66
Cc1nc2nc(-c3ccccc3)nn2c(C)c1C	aSyn 5UTR act -105
CCC(C)NC(=O)c1cc(-c2ccc3c(c2)OCO3)on1 (stereo unspecified)	aSyn 5UTR act -141
O=C(NCc1nc2ccccc2[nH]1)c1cccs1	aSyn 5UTR act -63.6
CCc1ccc(NC(=O)COc2ccc3c(c2)OCO3)cc1	aSyn 5UTR act -74
O=C(Nc1nc2c(s1)CCc1ccccc1-2)c1cccs1	aSyn 5UTR act -110
O=C(Oc1ccc(-c2cnc3ccccc3n2)cc1)c1ccc(Cl)c([N+](=O)[O-])c1	aSyn 5UTR act -129
COc1ccc(C(=O)Nc2cc(OC)cc(OC)c2)cc1	aSyn 5UTR act -62
O=C(N/N=C/c1ccc2c(c1)OCO2)c1ccc2c(c1)OCCO2	aSyn 5UTR act -136
COc1ccc(C(=O)CCNc2cccc(Cl)c2)cc1	aSyn 5UTR act -113.7
N#Cc1ccccc1/C=N/Nc1nc(-c2ccccc2)c2cc(Cl)ccc2n1	aSyn 5UTR act -95
NC(=O)COc1ccc2oc(-c3ccccc3)cc(=O)c2c1	aSyn 5UTR act -166
Cc1ccc(NC(=S)N=Nc2c(O)n(C)c3ccc(S(=O)(=O)N4CCOCC4)cc23)cc1C	none
Cc1ccc(S(=O)(=O)c2cc3c(=O)n4ccccc4nc3n(CCc3ccccc3)c2=N)cc1	aSyn 5UTR act -231
Cc1cc(C)nc(Nc2nc3ccccc3s2)n1	aSyn 5UTR act -176.9
N#CC1=C(SCC(=O)c2ccc(Cl)cc2)NC2=C(C(=O)CCC2)C1c1ccco1 (stereo unspecified)	aSyn 5UTR act -173.1
O=C(CSc1n[nH]c(-c2ccccn2)n1)Nc1ccc(Cl)cc1	none
Cc1ccc(/C=N/NC(=O)c2ccoc2C)s1	aSyn 5UTR act -120
N/C(=N\O)c1ccc(NC(=O)c2ccc(Br)o2)cc1	aSyn 5UTR act -67
Cc1ccc(Nc2c([N+](=O)[O-])ccc3c2=NC2(CCCCC2)N=3)cc1	aSyn 5UTR act -68
C=CCn1c(C)cc(C(=O)CSc2nc3ccccc3o2)c1C	aSyn 5UTR act -136.5
O=C(NCc1ccccc1)c1cc(-c2ccco2)on1	aSyn 5UTR act -97
N#C/C(=C\c1ccc(N2CCOCC2)o1)C(=O)Nc1ccc(O)cc1	aSyn 5UTR act -101
Brc1ccc(-c2nnc(-c3ccco3)o2)cc1	aSyn 5UTR act -146.3
COc1ccccc1N1C(=O)C(Cl)=C(Nc2ccccc2O)C1=O	aSyn 5UTR act -127
Cc1ccc(C2=CC(c3cccs3)n3nnnc3N2)cc1 (stereo unspecified)	aSyn 5UTR act -187
CCCC(=O)NC(c1ccc(Cl)cc1Cl)c1ccc2cccnc2c1O (stereo unspecified)	none
CC(=O)c1cccc(NC(=O)CSc2ccc(-c3ccccn3)nn2)c1	none
Cc1cc(OCc2cc(C(=O)N(C)C3CCOC3)no2)cc(C)c1Cl (stereo unspecified)	aSyn 5UTR act -107
C=CCn1c(SCC(=O)Nc2ccc(-c3nc4ccc(C)cc4s3)cc2)nnc1-c1ccncc1	aSyn 5UTR act -98.9
O=C(NCc1csc(-c2ccccc2)n1)c1cc(F)cc2c1OCOC2	aSyn 5UTR act -113
C=C(C)CSc1nc2nc(C)c(Br)cc2[nH]1	aSyn 5UTR act -73
CCCCCCCC(=O)Nc1ccc(C(=O)N/N=C/c2cccc([N+](=O)[O-])c2)cc1	none
c1ccc2c(SCc3cn4ccccc4n3)nncc2c1	aSyn 5UTR act -69.6
C(=N\C(/N=C/c1ccco1)c1ccco1)/c1ccco1	aSyn 5UTR act -68
COc1ccccc1-c1nn2c(=O)cc(C)nc2s1	aSyn 5UTR act -72
Cc1nnc(SCC(=O)Nc2nsc(-c3ccc(C(C)(C)C)cc3)n2)s1	aSyn 5UTR act -70
